Hits are enriched below; roughly 7.5% of the tested compounds scored in any of these assays.
NPC1 prom act: activators of NPC1 promoter; 320,000 compounds, 2.4% hits; AID 485313; Huh7 NPC1 promoter luciferase reporter, 24 h; Potency, µM (top dose mostly 9.22 µM), actives largely listed as activators; also: nearly all actives have a fitted effect of over 60% in size
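Stably transfected Huh7 (NPC1 promoter→luciferase), 1500 cells/well in Opti-MEM + 10% FBS, 2 h settle, then compound 24 h at 37 °C. Luminescence after 10 min with Amplite reagent.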
SMN2 splice up: enhancers of SMN2 splice variant expression; Potency, µM (titrated, usually from 46.1 µM), usual class: activators; HEK293 SMN2-luciferase splicing reporter, luminescence, 30-36 h; 210,000 compounds, 2.8% hits; AID 1458; also: nearly all actives have a fitted effect of over 55% in size
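HEK293 cells carry an SMN2 […]–luciferase reporter in which exon 7 inclusion puts luciferase in frame. Cells were plated 10-12 h before compound addition, then incubated 30-36 h at 37C. ONE-Glo luminescence was read; sodium butyrate at 4.5 mM final served as control.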
Rab9 promoter act: activators of Rab9 promoter | Huh7 Rab9 promoter-luciferase reporter, luminescence, 24 h | Potency, µM (highest dose often 9.22 µM), actives largely listed as activators | 320,000 compounds, 2.8% hits | AID 485297; also: nearly all actives have a fitted effect of over 60% in size
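Luminescence read-out: Huh7 cells stably expressing Rab9-luciferase, treated 24 h with compound at 37 °C, then lysed with luciferase reagent for 10 min at ambient before reading.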
ELG1 genotoxic: induces genotoxicity in HEK293T cells with luciferase-tagged ELG1. AID 504466. Potency, µM (highest dose often 46 µM), most hits filed as activators. HEK293T ELG1-luciferase reporter, luminescence, 16 h. 330,000 compounds, 1.3% hits; also: nearly all actives have a fitted effect of over 60% in size
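Genotoxicity was scored as increased ELG1-luciferase reporter signal, measured by ONE-Glo luminescence (30 min, room temperature). Compound or vehicle exposure of the HEK293T reporter cells lasted 16 hr at 37°C.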
FLuc counter: inhibits or activates purified firefly luciferase, miR-21 counter-screen. P08659. purified FLuc, Km substrates, luminescence inhibition. Potency, µM (doses to about 57.5 µM), most hits filed as inhibitors. 360,000 compounds, 6.9% hits; also: nearly all actives have a fitted effect of over 55% in size
Target sequence (P08659 whole entry, looked up): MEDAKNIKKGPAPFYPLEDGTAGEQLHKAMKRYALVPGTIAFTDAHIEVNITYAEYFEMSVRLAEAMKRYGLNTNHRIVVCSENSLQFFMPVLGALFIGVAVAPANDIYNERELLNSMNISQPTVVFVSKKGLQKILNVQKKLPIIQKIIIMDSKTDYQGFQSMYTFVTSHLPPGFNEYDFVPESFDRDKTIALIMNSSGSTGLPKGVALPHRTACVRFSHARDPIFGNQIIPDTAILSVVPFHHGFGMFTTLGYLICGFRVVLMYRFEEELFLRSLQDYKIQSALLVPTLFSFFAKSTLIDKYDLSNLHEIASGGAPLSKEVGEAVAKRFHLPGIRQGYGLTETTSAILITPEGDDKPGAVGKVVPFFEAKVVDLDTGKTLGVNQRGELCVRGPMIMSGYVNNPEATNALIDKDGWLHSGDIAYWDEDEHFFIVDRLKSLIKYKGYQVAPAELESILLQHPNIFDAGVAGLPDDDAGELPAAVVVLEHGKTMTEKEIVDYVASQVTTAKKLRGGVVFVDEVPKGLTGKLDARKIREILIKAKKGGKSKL
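Biochemical qHTS of compounds, final roughly 60 µM downward over six points, against 10 nM purified firefly luciferase using Km concentrations of substrates (10 uM D-luciferin, 10 uM ATP) in Tris acetate pH 7.5 buffer; luminescence output.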
KinaseGlo FLuc: Kinase-Glo luciferase inhibition (counter-screen); Q27757; 200,000 compounds, 0.28% hits; Potency, µM (doses to about 38.3 µM), hits mostly inhibitors; Kinase-Glo luciferase, ATP luminescence, 8 min; also: nearly all actives have a fitted effect of over 60% in size
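Inhibition of Kinase-Glo luciferase light generation was assessed at 10 uM ATP in pH 7.2 imidazole buffer, with luminescence measured after eight minutes at ambient temperature.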
Hits are given with their value; - = inactive; ? = inconclusive; . = not tested or not shown; [ ] = another dose, or the depositor's remark. Calls follow the shape of the dose curve; as a rule, active = well fitted curve in the direction sought with a large enough effect; inconclusive = small, poorly fitted or top-dose-only effect, or another doubt; inactive = no such curve, though single readings can be large; an effect the other way counts as inactive or inconclusive.

SMILES	NPC1 prom act	SMN2 splice up	Rab9 promoter act	ELG1 genotoxic	FLuc counter	KinaseGlo FLuc
Cc1ccc(NC(=O)c2ccc(N3C(=O)C4CC=C(Cl)CC4C3=O)cc2)cc1 (stereo not given)	-	-	-	-	-	-
CC(C)c1ccc(NC(=O)COc2ccc(F)cc2C(=O)c2cnn(-c3ccccc3)c2)cc1	-	?	?	-	9.5µM	-
COc1ncccc1-c1nnn(-c2ccc(Cl)c(Cl)c2)n1	2.8µM	.	3.2µM	?	4.8µM	.
Cc1cn2c(=O)cc(COC(=O)c3cccc(NC(=O)C(C)Oc4ccccc4)c3)nc2s1 (stereo not given)	.	.	.	.	-	.
c1ccc2nc3c(nc2c1)[nH]c1ccccc13	3.2µM	11µM	0.89µM	9.2µM	3.8µM	-
CCC(=O)Nc1cccc(-c2ccc(N3CCCCC3)nn2)c1	0.562µM	.	0.447µM	2.31µM	0.536µM	.
CC1Cc2ccccc2N1C(=O)/C=C/c1cccc(F)c1 (stereo not given)	2.2µM	11µM	1.8µM	?	6µM	-
C/C(=N\NC(=O)c1ccccc1O)C1C(=O)c2ccccc2C1=O	?	10µM	-	8.2µM	13.5µM	-
O=C(Nc1noc2ccccc12)c1cccc(F)c1	.	?	.	.	2.39µM	.
Cc1cc2nc(-c3cccnc3SCC(=O)NCc3ccco3)[nH]c2cc1C	4µM	13µM	3.2µM	?	0.95µM	11µM
COc1cc(/C=c2\sc3n(c2=O)CCCN=3)ccc1O	-	-	-	?	?	-
CSc1ncccc1C(=O)OCC(=O)Nc1ccc(N2CCOCC2)cc1	.	.	.	-	.	.
Cc1ccc(/C=C2/Sc3ccc(C(=O)N4CCN(c5ccccn5)CC4)cc3NC2=O)cc1	-	.	-	-	13µM	.
COc1ccc(/C=N/NC(=O)c2cccc(C(=O)N/N=C/c3ccc(OC)cc3)n2)cc1	-	.	-	?	0.3µM	.
Cc1ccc(-n2ncc3c(=O)n(CC(=O)N(C)C)cnc32)cc1C	-	.	-	-	?	.
Cc1ccnc(NC(=O)Nc2ccc(F)cc2)c1	1.41µM	12.6µM	0.562µM	?	1.9µM	-
CC(C)Cc1cc(C(=O)Nc2ccc3c(c2)OCO3)no1	3.2µM	16µM	3.2µM	4.6µM	5.4µM	-
COc1ccc(/C=N/Nc2ncnc3sc4c(c23)CCCC4)cc1OC	-	-	-	-	2.7µM	-
N#Cc1ccccc1NC(=O)C(=O)NCC(c1ccc2c(c1)OCO2)N1CCOCC1 (stereo not given)	.	.	.	.	-	.
CCS(=O)(=O)N1CCc2cc(C(=O)NCc3ccccc3Cl)ccc21	.	.	.	.	-	.
OCCC1CN(Cc2cccn2-c2cccnc2)CCN1C1CCCC1 (stereo not given)	-	.	-	-	-	.
O=C(CSc1nnc(-c2ccccc2Cl)o1)Nc1ccccn1	?	.	0.56µM	?	-	-
CSc1ccccc1NC(=O)Nc1cccc(Cl)c1Cl	-	-	-	-	-	-
Nc1ccc(-c2nc3ccc(N)cc3[nH]2)cc1	?	?	?	-	15.1µM	-
CCOc1ccc(NC(=O)CCC(=O)NNC(=O)COc2ccc(C)cc2)cc1	-	-	-	-	-	-
SMILES	NPC1 prom act	SMN2 splice up	Rab9 promoter act	ELG1 genotoxic	FLuc counter	KinaseGlo FLuc
CCCOc1cccc(C(=O)Nc2cc(-c3ccccc3)no2)c1	.	14.1µM	.	.	6.01µM	.
O=C(NNC1=C(C(=O)C(F)(F)F)CCC1)c1ccccc1O	-	-	-	-	27µM	-
Fc1ccc(OCc2nc(-c3ccc(Br)o3)no2)c(F)c1	-	-	-	-	16.9µM	-
COC(=O)Cc1ccc(NC(=O)c2ccccc2Cl)cc1	-	-	-	-	15µM	-
COc1ccccc1OCC(=O)Nc1cccc(-c2nc3ccccc3o2)c1	-	-	-	-	7.57µM	-
Cc1ccc(C(=O)c2cn(Cc3ccccc3)c3nc(C)ccc3c2=O)cc1	.	-	.	.	-	.
Cc1ccc(-n2cc(CNC(C)c3cnn(C)c3)c(-c3ccc(F)cc3)n2)cc1 (stereo not given)	-	-	-	-	?	-
O=C(Nc1ccc2c(c1)Cc1ccccc1-2)c1cccnc1	?	.	3.2µM	-	6.7µM	-
COc1ccc(Cn2c(-c3ccc(OC)cc3)nc3ccccc32)cc1	-	-	-	-	?	-
Cc1ccc(-c2cc(C(=O)NCc3cnn(C)c3)c3cc(Br)ccc3n2)cc1	-	-	-	?	1.07µM	-
O=c1[nH]c(C2CCN(S(=O)(=O)/C=C/c3ccccc3)CC2)nc2c1nnn2Cc1ccccc1	-	.	-	-	-	.
CCc1ccc(NC(=O)CC2C(=O)N(c3cccc(C)c3)C(=O)N2Cc2ccco2)cc1 (stereo not given)	.	.	.	.	-	.
CC(C)(C)C(=O)Nc1cccc(-c2nc3ccccc3[nH]2)c1	-	-	-	-	15µM	-
CSc1ncccc1C(=O)Nc1nc2ccc(S(C)(=O)=O)cc2s1	-	-	-	-	21.3µM	-
Nc1c(C(=O)Nc2ccccc2)sc2nc(-c3ccco3)ccc12	?	-	?	-	12µM	-
COc1ccc2c(c1)c1c(c(=O)n(CCc3ccccc3)c(=O)n1Cc1ccc(F)cc1)n2C	.	.	.	.	-	.
COC(=O)c1ccc(NC(=S)NC2CC3CCC2C3)cc1 (stereo not given)	-	?	-	-	21.3µM	-
C/C(=N\NC(=O)COc1ccc(C)cc1C(C)C)c1ccc(-n2ccnc2)cc1	-	-	-	-	1.9µM	-
Cc1ccc(-c2cc(C(=O)NCc3ccc4c(c3)OCO4)[nH]n2)c(O)c1C	-	-	-	-	19µM	-
Cc1cc(C(=O)CSc2nncs2)c(C)n1-c1c(C)n(C)n(-c2ccccc2)c1=O	-	-	-	-	-	-
COc1ccc(/C=N/Nc2nc3ccccc3[nH]2)c(OC)c1OC	?	.	?	?	1.5µM	.
COc1cccc(C(=O)Nc2ccc3c(C)cc(=O)oc3c2)c1	1.12µM	.	0.708µM	2.31µM	1.9µM	.
COc1ccc(NS(=O)(=O)c2ccc(C)c(NC(=O)c3ccc(C)c(S(=O)(=O)N4CCOCC4)c3)c2)cc1	-	-	-	-	-	-
COc1ccc(/C=C2/C(=O)N(c3ccccc3)N=C2C)cc1OC	-	.	-	-	6µM	.
COCCNc1c(-c2cc3ccc(C)c(C)c3[nH]c2=O)nc2ccccn12	2.5µM	.	0.71µM	?	3.4µM	-
SMILES	NPC1 prom act	SMN2 splice up	Rab9 promoter act	ELG1 genotoxic	FLuc counter	KinaseGlo FLuc
CCCc1cc(C(=O)Nc2cc(Cl)ccc2O)no1	?	.	?	16.4µM	10.7µM	.
CCN(CC)C(=O)CSc1nnc(CSc2ncccn2)n1C	-	.	-	-	-	.
CC(C)(C)c1ccc(CNC(=O)C2CCCN2C(=O)Nc2ccccc2)cc1 (stereo not given)	-	.	-	-	-	.
CCOC(=O)N1CCN(c2ccc(C(=O)CC)cc2F)CC1	-	-	-	-	-	-
Cc1ccc(-c2nn3c(C)nnc3c3ccccc23)cc1S(=O)(=O)N(C)CCO	-	?	-	18.4µM	-	-
CSc1ccccc1-c1nc(-c2ccncc2)no1	3.5µM	.	?	?	?	.
CN1/C(=C\C=C2/SC(=S)N(CC(=O)O)C2=O)C(C)(C)c2ccccc21	-	-	-	-	16.9µM	-
Cc1cccc(/C=N/Nc2nncc3ccccc23)c1	0.56µM	2.5µM	0.32µM	0.46µM	0.85µM	?
CCOc1ccc(NC(=O)n2ncc3c(C)cccc32)cc1	0.45µM	.	1.4µM	?	1.3µM	.
O=C(O)c1ccccc1Nc1ccccc1C(=O)O	-	-	-	-	-	-
Cc1ccc(NC(=O)c2ccc(S(=O)(=O)N3CCC(C)CC3)cc2)nc1	-	.	-	18.3µM	?	.
